19 compounds from PubChem BioAssay (NCATS) can be followed below.

For assay [1], the target named is Phospholipid hydroperoxide glutathione peroxidase GPX4 (Homo sapiens) (UniProt P36969). Briefly: Primary qHTS Assay for Inhibitors of Recombinant Selenoprotein Glutathione Peroxidase 4 (GPX4) (AID 1845192). Also: nearly all actives have a fitted effect of over 65% in size. Also: potency is read from the fitted curve at half-maximal effect. As to activity change, negative = inhibition: series mostly up to about 50 µM; % is scaled to controls: 0 for no effect and ±100 for the full control effect. An outline of the steps: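 GR-coupled assay: recombinant GPX4 preincubated 30 min with compound at room temperature; final 200 nM GPX4, 1 mM GSH, 0.5 mM cumene hydroperoxide, 0.5 mM NADPH, 100 nM GR, 0.01% BSA, pH 7.5 Tris. NADPH fluorescence (340/450 nm) read at 0 and 15 min.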

Assay [2] addresses Luciferin 4-monooxygenase (Photinus pyralis) (UniProt P08659). Briefly: Primary firefly luciferase (FLuc) qHTS assay for identification of artifact compounds. (AID 1845220). Also: nearly all actives have a fitted effect of over 60% in size.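 As to activity change, negative = inhibition: series mostly up to about 54 µM; plate controls were DMSO vehicle for no effect and no enzyme for full effect.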 An outline of the steps: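 Titrated compounds were incubated 15 min at RT, protected from light, with luciferin and ATP at 10 uM; reaction started with 10 nM FLuc, luminescence imaged at 5 min, and concentration-response fitted by Hill equation.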

Assay [3] can be described thus: Primary fluorescence-based thiol-reactive (MSTI) qHTS assay for identification of artifact compounds. (AID 1845221). Also: nearly all actives have a fitted effect of over 65% in size. Also: potency is read from the fitted curve at half-maximal effect.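 As to activity change, negative = thiol reactive: series mostly up to about 54 µM; thiol-reactive compounds lower the probe fluorescence signal.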 In outline: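 Reactivity toward the thiol probe MSTI (4 uM) is scored by fluorescence at Ex/Em 525/598 nm after 1 h at room temperature. Acetyl-MSTI and MSTI define the activity scale.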
In assay [4] the test system is Nanoluciferase (engineered Oplophorus gracilirostris luciferase). Kind of assay: Primary Nanoluciferase (NLuc) qHTS assay for identification of artifact compounds. (AID 1845222).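 Also: NLuc secreted into diluted conditioned medium of S16 cells; series mostly up to about 54 µM; 0% = DMSO and -100% = no enzyme.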 An outline of the steps:
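qHTS format, against NLuc in S16 cell-conditioned medium. Nano-Glo substrate 1:100 was added after 15 min at room temperature. Luminescence was taken after a further 5 min.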

Assay [5] can be described thus: Primary redox qHTS assay for identification of artifact compounds. (AID 1845223).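 Also: 0% = DMSO and 100% = reference compound.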 An outline of the steps:
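Amplex Red (25 uM) and HRP (250 mU/mL) in HBSS, with compounds for 15 min, then 250 uM DTT for 30 min, room temperature, dark. Fluorescence 525/598 nm read; normalized to DMSO and 10 uM DA3003; Hill fit.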

Unmarked numbers belong to inactive results. Records with an inconclusive call do not appear. Calls of active or inactive are those of the source. Calls follow the shape of the dose curve; as a rule, active = well fitted curve in the direction sought with a large enough effect; inconclusive = small, poorly fitted or top-dose-only effect, or another doubt; inactive = no such curve, though single readings can be large; an effect the other way counts as inactive or inconclusive. *1 amine or outer side, *2 acyl side, *3 side chain or, on linkers, in order; H or OH if unused. Where a SMILES comes first, the peptide text is derived from it. Bridges are numbered along the chain shown (N, C = ends). [ ]: non-standard residue; d: D form. The star is where a group is joined. pTerphenylCO(4''-OnC5H11) = CCCCCOc1ccc(-c2ccc(-c3ccc(C(=O)*)cc3)cc2)cc1; Orn(4R-OH,5R-OH) = O=C([C@H](C[C@@H](O)[C@@H](O)N[*:3])N[*:1])[*:2]; hTyr(3S-OH,4S-OH) = N[C@H](C(=O)O)[C@H](O)[C@@H](O)c1ccc(O)cc1; Pro(3S-OH,4S-Me) = C[C@H]1CN[C@H](C(=O)O)[C@H]1O; Hyp = O=C(O)[CH]1C[CH](O)CN1; Phe(ol) = N[CH](CO)Cc1ccccc1; Iva = CC[C](C)(N)C(=O)O; Aib = CC(C)(N)C(=O)O

Chain of Phospholipid hydroperoxide glutathione peroxidase GPX4 (Homo sapiens) (P36969 whole entry, looked up): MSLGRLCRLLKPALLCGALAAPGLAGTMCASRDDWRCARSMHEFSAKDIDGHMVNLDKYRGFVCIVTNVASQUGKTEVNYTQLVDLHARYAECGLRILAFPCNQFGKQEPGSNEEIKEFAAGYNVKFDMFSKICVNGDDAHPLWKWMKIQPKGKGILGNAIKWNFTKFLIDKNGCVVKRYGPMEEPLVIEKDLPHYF

Consider `CC[C@@H](Nc1c(Nc2cccc(C(=O)N(C)C)c2O)c(=O)c1=O)c1cc(C(C)C)co1`, for which the Potency entry in assay [1], in assay [2], in assay [4] and in assay [5] was “inactive” each time. Besides, the Potency in assay [3] is 2380 nM (active).
Turning to `COc1cc2c(NC3CCN(C(C)C)CC3)nc(N3CCC(F)(F)CC3)nc2cc1OCCCN1CCCC1`, the Potency in assay [1] was 25500 nM (active). In addition, the Potency entry in assay [2] and in assay [4] was “inactive” throughout.
For the compound `O=C(COc1ccc(C(=O)c2ccccc2)cc1)NC1CCN(Cc2ccccc2)CC1`, the Potency result in assay [1], in assay [2], in assay [3] and in assay [5] was “inactive” in each case.
Consider `CN(CC1COCCO1)S(=O)(=O)Nc1ccc2ccc3ncc(-c4cnn(C)c4)cc3c(=O)c2c1` (stereo not drawn), for which the Potency result in assay [1], in assay [2], in assay [3], in assay [4] and in assay [5] was “inactive” each time.
On to `N#C/C(=C1\Nc2ccccc2S1)c1ccnc(NCCc2cccnc2)n1`, for which the Potency entry in assay [1], in assay [2] and in assay [5] was “inactive” throughout. Also, the Potency in assay [3] is 1340 nM (active).
In the case of `O=c1cc(NCCCN[C@@H]2CCOc3c(Br)cc(Br)cc32)[nH]c2ccsc12`, the Potency entry in assay [1], in assay [2], in assay [3], in assay [4] and in assay [5] was “inactive” each time.
Regarding `O=C(c1ccc(F)cc1)N1CCCC(c2nc(-c3ccc(F)cc3)no2)C1` (stereo not drawn), the Potency result in assay [1], in assay [2], in assay [3] and in assay [5] was “inactive” throughout.
For `Cn1ncc(Cl)c1-c1cc(C(=O)N[C@H](CN)Cc2ccc(F)c(F)c2)oc1Cl`, the Potency result in assay [1], in assay [2], in assay [3], in assay [4] and in assay [5] was “inactive” throughout.
As for `CCCCCOc1ccc(-c2ccc(-c3ccc(C(=O)N[C@H]4C[C@@H](O)[C@@H](O)NC(=O)[C@@H]5[C@@H](O)[C@@H](C)CN5C(=O)[C@H]([C@@H](C)O)NC(=O)[C@H]([C@H](O)[C@@H](O)c5ccc(O)cc5)NC(=O)[C@@H]5C[C@@H](O)CN5C(=O)[C@H]([C@@H](C)O)NC4=O)cc3)cc2)cc1` ({pTerphenylCO(4''-OnC5H11)}-[Orn(4R-OH,5R-OH)]T[Hyp][hTyr(3S-OH,4S-OH)]T[Pro(3S-OH,4S-Me)]; lactam 1-C), the Potency result in assay [1], in assay [2], in assay [3], in assay [4] and in assay [5] was “inactive” each time.
Regarding `NS(=O)(=O)c1ccc(N2CCN(CC[C@@H]3OCCc4ccccc43)CC2)cc1`, the Potency entry in assay [1], in assay [2], in assay [3], in assay [4] and in assay [5] was “inactive” throughout.
As to `CNC1CN(c2ccc3c(=O)c(C(=O)O)cn(-c4nccs4)c3n2)CC1OC` (stereo not drawn), the activity change, negative = inhibition was -2.33% [at 9.73 µM] in assay [1] and -6.28% [at 11.6 µM] in assay [2]. For the same compound, the activity change, negative = thiol reactive in assay [3] was -3.65% [at 11.5 µM]. Moreover, the activity, negative = inhibition in assay [4] is -7.32% [at 11.6 µM]. Also, the redox activity (% of DA3003) in assay [5] was -6.95% [at 11.5 µM].
Regarding `CC(C)(F)CC(NC(c1ccc(-c2ccc(S(C)(=O)=O)cc2)cc1)C(F)(F)F)C(=O)NC1(C#N)CC1` (stereo not drawn), the Potency result in assay [1], in assay [2], in assay [3], in assay [4] and in assay [5] was “inactive” each time.
Consider `CC(OC1OCCN(Cc2n[nH]c(=O)[nH]2)C1c1ccc(F)cc1)c1cc(C(F)(F)F)cc(C(F)(F)F)c1` (stereo not drawn), for which the Potency entry in assay [1], in assay [2], in assay [3], in assay [4] and in assay [5] was “inactive” each time.
Consider `C/C(=C\CCC(C)C1=CCC2(C)OC3=C(CC12)C(=O)C(O)CC3)CO` (stereo not drawn), for which the Potency entry in assay [1], in assay [2], in assay [3] and in assay [5] was “inactive” each time.
As to `CCCCCCCOc1cc2c(cc1/C(C)=C/c1ccc(C(=O)O)cc1)C(C)(C)CCS2(=O)=O`, the Potency entry in assay [1], in assay [2], in assay [3] and in assay [5] was “inactive” each time.
As for `CN(C)CCC(CSc1ccccc1)Nc1ccc(S(=O)(=O)NC(=O)c2ccc(N3CCN(Cc4ccccc4-c4ccc(Cl)cc4)CC3)cc2)cc1[N+](=O)[O-]` (stereo not drawn), the Potency result in assay [1], in assay [2], in assay [4] and in assay [5] was “inactive” throughout. Moreover, in assay [3], the Potency was 2120 nM (active).
`CCC(C)(NC(=O)C(CCC(N)=O)NC(=O)C1CC(O)CN1C(=O)C(C)(C)NC(=O)C(C)(C)NC(=O)C(CC(C)C)NC(=O)CNC(=O)C(NC(=O)C(C)(C)NC(=O)C(C)(C)NC(=O)C(C)(C)NC(=O)C(Cc1ccccc1)NC(C)=O)C(C)C)C(=O)N1CC(O)CC1C(=O)NC(C)(C)C(=O)NC(CO)Cc1ccccc1` (stereo not drawn) (Ac-F[Aib][Aib][Aib]VGL[Aib][Aib][Hyp]Q[Iva][Hyp][Aib][Phe(ol)]; configuration not given here): the activity change, negative = inhibition was -5.56% [at 9.73 µM] in assay [1] and -5.79% [at 11.6 µM] in assay [2]. For the same compound, the activity change, negative = thiol reactive in assay [3] is 0.987% [at 11.5 µM]. Further, the activity, negative = inhibition in assay [4] is -0.795% [at 11.6 µM]. Further, the redox activity (% of DA3003) in assay [5] is 15.7% [at 11.5 µM].
For `CCN(CCNC(=O)Nc1ccccc1Br)c1cccc(C)c1`, the Potency entry in assay [1], in assay [2], in assay [4] and in assay [5] was “inactive” throughout. Further, in assay [3], the Potency is 2670 nM (active).
For `Nc1nc(OCc2cc(Br)cs2)c2[nH]cnc2n1`, the Potency entry in assay [1], in assay [2], in assay [3], in assay [4] and in assay [5] was “inactive” in each case.
